Bioassay records from PubChem BioAssay.
GLP1R ag: qHTS of GLP-1 Receptor Agonists; Glucagon-like peptide 1 receptor (Homo sapiens), P43220; HEK293 GLP-1R CRE-luciferase, luminescence, 4-6 h; cells express a hypersensitive GLP-1R form; Potency, µM (top dose mostly 45.6 µM), inactives show at the highest dose activation, most hits filed as activators; 380,000 compounds, 0.007% hits; also: % of control where 0% means no effect
Target sequence (P43220 whole entry, looked up): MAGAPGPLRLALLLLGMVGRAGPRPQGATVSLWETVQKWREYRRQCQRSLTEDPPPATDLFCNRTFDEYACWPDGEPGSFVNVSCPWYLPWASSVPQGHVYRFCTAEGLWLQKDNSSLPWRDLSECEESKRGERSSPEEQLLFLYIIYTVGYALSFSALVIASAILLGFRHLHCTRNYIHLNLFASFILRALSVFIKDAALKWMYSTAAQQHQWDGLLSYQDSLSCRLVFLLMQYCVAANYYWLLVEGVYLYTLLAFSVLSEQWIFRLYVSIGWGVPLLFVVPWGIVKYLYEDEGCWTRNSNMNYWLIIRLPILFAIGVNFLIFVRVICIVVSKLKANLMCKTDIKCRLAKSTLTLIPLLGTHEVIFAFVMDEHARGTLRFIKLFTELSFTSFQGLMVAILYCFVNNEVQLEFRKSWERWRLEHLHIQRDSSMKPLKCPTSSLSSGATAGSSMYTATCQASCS
RORgamma inh: qHTS for inhibitors of ROR gamma transcriptional activity | Nuclear receptor ROR-gamma (Mus musculus), P51450 | Drosophila S2 Gal4-RORgamma UAS-luciferase reporter, 20 h | Potency, µM (highest dose often 53.6 µM), inactives show at the top dose activity change, negative = inhibition, most hits filed as inhibitors | 310,000 compounds, 5.4% hits | AID 2551, 2010; also: % is scaled to controls: 0 for no effect and ±100 for the full control effect; nearly all actives have a fitted effect of over 60% in size
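Stable Schneider cell line, Gal4 DNA-binding domain fused to ROR gamma, UAS-luciferase. Cmpd 1 hr RT → CuSO4 700 uM final → 20 hr RT → luciferase reagent 10 min → luminescence.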
HEK293 tox: qHTS of GLP-1 Receptor Inverse Agonists: Cytotox Screen; HEK293 cAMP-luciferase reporter cells, luminescence, 24 h; Potency, µM (titrated, usually from 38.3 µM), inactives show at the highest dose activity change, negative = inhibition, usual class: inhibitors; 410,000 compounds, 0.13% hits; AID 624418, 2012;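 also: loss of luciferase light is scored as toxicity; % is scaled to controls: 0 for no effect and ±100 for the full control effect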
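To flag toxic compounds, the library was rerun on cells for 24 hr at 37 deg C and 5% CO2. Viability-linked luminescence was captured 12 min after adding luciferase detection reagent.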
GLP1R inv ag: qHTS of GLP-1 Receptor Inverse Agonists (Inhibition Mode); Potency, µM (series often up to 38.3 µM), inactives show at the top dose activity change, negative = inhibition, actives largely listed as inhibitors; AID 624417, 2012; 410,000 compounds, 1.6% hits; HEK293 GLP-1R CRE-luciferase, luminescence, 24 h; GLP-1R form is constitutively active; also: % is scaled to controls: 0 for no effect and ±100 for the full control effect; nearly all actives have a fitted effect of over 55% in size
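Seeding at 200 cells/uL, 12 h culture, 24 hr compound treatment, then luciferase reagent and a luminescence read; cells are HEK293 stably expressing a constitutively active GLP-1R plus cAMP-responsive luciferase.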
Gal4-VP16 FLuc: VP16 counterscreen qHTS for inhibitors of ROR gamma transcriptional activity; Drosophila S2 Gal4-VP16 UAS-luciferase, luminescence, 20 h; Potency, µM (top dose mostly 53.6 µM), without a hit: at the top dose activity, negative = inhibition, usual class: inhibitors; AID 2546, 2010; 310,000 compounds, 3.5% hits;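 also: Gal4-VP16 expression switched on by copper sulfate through the metallothionein promoter; % is scaled to controls: 0 for no effect and ±100 for the full control effect; nearly all actives have a fitted effect of over 50% in size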
The depositor's hits bear a star; ? = inconclusive; nt = no result shown; [ ] = dose if it differs, or a comment. The list is not random: actives were taken first. Their share in the collection is about 5.9%. Calls follow the shape of the dose curve; as a rule, active = well fitted curve in the direction sought with a large enough effect; inconclusive = small, poorly fitted or top-dose-only effect, or another doubt; inactive = no such curve, though single readings can be large; an effect the other way counts as inactive or inconclusive. Potency is read from the fitted curve at half-maximal effect.

SMILES	GLP1R ag	RORgamma inh	HEK293 tox	GLP1R inv ag	Gal4-VP16 FLuc
O=C(CN1CCN(c2ccccc2F)CC1)Nc1ccc2c(c1)CCC2	9.5%	-34.8%	-5.4%	7.3%	22.4µM*
Cc1ccccc1NC(=O)CSc1n[nH]c(-c2ccccn2)n1	-1.4%	nt	-13.0%	?	nt
CCOc1ccccc1NC(=S)Nn1cnnc1	-5.5%	-33.6%	-7.0%	3.2%	-14.8%
COc1ccc(CCNC(=S)NCCc2ccc(OC)c(OC)c2)cc1OC	-0.7%	-25.4%	?	-5.3%	-3.7%
NNC(=O)c1sc2cc(C(F)(F)F)cnc2c1-c1cccs1	13.3%	10µM*	-7.8%	14.6%	?
CCCCCCCCn1c(=O)c(C(=O)OC)c(N)c2ccccc21	7.1%	3.16µM*	-29.6%	?	4.47µM*
COc1ccc(CNC(=O)C(=O)Nc2cccc(C)c2C)cc1	2.3%	nt	-9.2%	-2.9%	nt
C=CCOCC/C=C1/c2ccccc2C(OC)C1C (stereo not given)	nt	2.5%[10 µM]	nt	nt	0.2%[10 µM]
COc1ccc(-c2[nH]ncc2-c2csc(C)n2)c(O)c1	-3.1%	-42.6%	-6.1%	-21.0%	?
COc1ccccc1NS(=O)(=O)c1cccc(C(=O)NC2CCN(Cc3ccccc3)CC2)c1	9.3%	nt	-4.4%	?	nt
Cn1cc(C(=O)N/N=C/c2cccs2)c2ccccc21	11.5%	10µM*	?	?	?
Cc1ccc2[nH]c3nc(CCCn4ccnc4-c4ccccc4)nnc3c2c1	nt	8.7%[10 µM]	nt	nt	-8.3%[10 µM]
CCOC(=O)c1c(C)n(O)c2ccc(Cl)cc2c1=O	4.0%	?	270.6%	3.2%	15.8µM*
Cc1cccc(N2CCN(C(=O)Cn3c(-c4cccs4)cc4ccccc43)CC2)c1C	nt	nt	-0.7%	?	nt
Cc1ccc(C(=O)OC[C@H]2O[C@H](Cl)C[C@@H]2OC(=O)c2ccc(C)cc2)cc1	nt	22.5%	nt	nt	-10.6%
COc1ccc(-c2cc(C(F)(F)F)nc(SCC(=O)N(C)Cc3ccccc3)n2)cc1	-7.9%	nt	0.5%	?	nt
Cc1cc(C2(c3ccc(O)c(C)c3)OC(=O)c3ccccc32)ccc1O	19.8%	8.8%	-10.5%	?	-1.4%
CC(NCc1ccc(-c2ccccc2)cc1)C(O)c1ccccc1 (stereo not given)	-5.0%	?	?	7.94µM*	2.82µM*
COc1cccc(CN(C(=O)COc2ccc(Cl)c(C)c2)C2CCS(=O)(=O)C2)c1 (stereo not given)	nt	nt	-8.7%	?	nt
Cc1cc(C)c2nc(N(CCCN(C)C)C(=O)c3ccc(S(=O)(=O)N4CCCCCC4)cc3)sc2c1	-6.0%	nt	?	12.6µM*	nt
COc1ccc(C2c3c(oc4ccc(F)cc4c3=O)C(=O)N2Cc2ccc3c(c2)OCO3)cc1 (stereo not given)	nt	nt	-0.9%	-3.6%	nt
CCOC(=O)Cc1c(C)nc2c(-c3ccc(Cl)cc3)c[nH]n2c1=O	-7.7%	5.62µM*	10.5%	?	15.8µM*
CN(C)c1ccc(/C=N/N=C/c2ccccc2O)cc1	-18.1%	7.94µM*	-3.1%	1.1%	?
O=C(NCCSCc1ccc(Cl)cc1Cl)c1ccc(CN2CCOCC2)cc1	1.1%	?	2.0%	10µM*	-27.1%
CCOc1ccc(NC(=S)NCc2ccco2)cc1	14.4%	14.1µM*	2.2%	1.7%	?
SMILES	GLP1R ag	RORgamma inh	HEK293 tox	GLP1R inv ag	Gal4-VP16 FLuc
CCOc1ccc(C(=O)NCCc2ccc3c(c2)OCCO3)cc1	8.8%	?	-21.5%	?	-5.2%
COc1ccc(NC(=O)c2c(NCc3cccs3)sc3c2CCCCC3)c(OC)c1	nt	nt	0.0%	7.1%	nt
COC(=O)[C@@]1(Cc2ccc(F)cc2)[C@@H]2C(=CC(=O)[C@H]2CC(=O)C(=O)N2CCCC2)CN1C(=O)c1ccccc1	nt	14.1µM*	nt	nt	?
COc1ccc(Cl)cc1NC(=S)NCCC(c1ccccc1)c1ccccc1	-10.2%	7.08µM*	10.7%[1.53 µM]	?	4.47µM*
CN(C)C(=O)C1C2NC(=S)N(c3ccccc3)C1(C)Oc1ccccc12 (stereo not given)	0.4%	-33.8%	-1.7%	18.6%	-3.6%
COc1cccc(/C=N/NC(=O)CSc2cccc3cccnc23)c1	7.3%	8.91µM*	?	?	?
Cc1cc(=O)n2c(C(=O)Nc3ccc(C)c(Cl)c3)c(C(=O)Nc3ccccc3)sc2n1	nt	nt	1.9%	0.3%	nt
O=C(Nc1ccccc1C(=O)N/N=C/c1ccco1)c1ccc(Cl)cc1	-5.0%	2.82µM*	3.6%	1.7%	3.98µM*
CC1=NN(c2ccccc2)C(=O)C1/C=C1\NC(=S)NC1=O (stereo not given)	-2.4%	3.0%	-0.6%	-8.2%	1.4%
S=c1[nH]nc(-c2ccco2)n1/N=C/c1ccc(Cl)cc1	-5.4%	4.47µM*	?	-20.2%	3.98µM*
CCCCCCCCCCCCCCCCOCC(COP(=O)([O-])OCC[N+](C)(C)C)OC (stereo not given)	nt	-4.6%	nt	nt	-14.4%
COCCn1c(SCC(=O)Nc2cc(Cl)ccc2OC)nc2c([nH]c3ccccc32)c1=O	4.4%	nt	0.2%	5.8%	nt
COc1ccc2[nH]c(C)c(CCN(Cc3cccs3)C(=S)Nc3ccccc3)c2c1	-0.5%	1.78µM*	-17.5%	?	-21.6%
COc1ccc(CC(=O)Nc2sc3c(c2C(N)=O)CCCC3)cc1	28.7%	?	-16.7%	19.8%	14.7%
Cc1c2cnn(CC(=O)NCc3ccc(F)cc3)c(=O)c2c(C)n1Cc1ccccc1Cl	nt	nt	-12.8%	?	nt
CC1=CC(C)(C)NC(=S)N1c1cccc2ccccc12	4.2%	?	?	?	5.01µM*
Cc1cc(C)c2c(=O)n(CC(=O)NCCCN3CCOCC3)sc2n1	-7.9%	3.98µM*	2.0%	1.6%	5.01µM*
OC(c1cccc(OCc2ccccc2)c1)c1nnc(-c2ccccc2)o1 (stereo not given)	3.0%	0.2%	-3.2%	10µM*	?
c1ccc(CN=C2NN=C(c3ccccc3)CS2)cc1	-10.9%	?	5.0%[0.307 µM]	-17.3%[0.307 µM]	-75.6%
